Source: PubChem BioAssay (National Center for Advancing Translational Sciences (NCATS))
TGFb inhibitor – blocks TGF-b signaling; 410,000 tested, 1.2% active; HepG2 CAGA-GFP TGF-b/SMAD3 reporter, GFP fluorescence, 18 h; TGF-beta stimulated, 500 pg/mL final; Potency, µM (titrated, usually from 46.1 µM), most hits filed as inhibitors; further: nearly all actives have a fitted effect of over 65% in size
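GFP signal (ex488/em500-530) from TGF-beta-stimulated HEPG2 CAGA-GFP cells, 500 pg/mL final, 18 h at 37 degrees C in DMEM plus 1% FBS, normalized to unstimulated and DMSO-stimulated controls.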
DT40 TDP1 CPT – growth inhibition of DT40 Tdp1-/-;hTDP1 cells with camptothecin (screen for TDP1 inhibitors). Potency, µM (top dose mostly 46.2 µM), usual class: inhibitors. 420,000 tested, 12% active. AID 686979. chicken DT40 Tdp1-/-;hTDP1 cells + 20 nM CPT, ATP luminescence, 48 h; further: nearly all actives have a fitted effect of over 55% in size
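Chicken DT40 Tdp1-/- cells stably complemented with human TDP1 were seeded at 400 cells/well in medium containing 20 nM camptothecin, exposed to pin-transferred compounds, and grown at 37 °C for at least 48 hr. Viability was read as ATP luminescence.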
HT1080 IDH1KD tx – HT-1080 IDH1 knockdown cell toxicity (counter line) | HT-1080 IDH1 knockdown viability, ATP luminescence, 48 h | Potency, µM (doses to about 46.1 µM), hits mostly cytotoxic | 360,000 tested, 2% active | AID 686971
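Knockdown cells (IDH1KD HT-1080) received compounds 2 h after plating at 750 cells/well and were kept 48 h at 37 °C in 5% FBS RPMI. A CellTiter-Glo luminescence read gave % activity for curve fitting.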
HT1080-NT tox – kills 2HG-producing HT-1080-NT fibrosarcoma cells. HT-1080-NT fibrosarcoma viability, CellTiter-Glo ATP luminescence, 48 h. Potency, µM (titrated, usually from 46.1 µM), most hits filed as cytotoxic. 360,000 tested, 1.6% active. AID 686970;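 further: NT is the 2HG producing partner of a matched IDH1 knockdown line; nearly all actives have a fitted effect of over 55% in size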
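Compounds were tested in concentration-response format on HT-1080-NT cells for 48 hours at 37 degrees C. Cell viability came from CellTiter-Glo luminescence; curves were classified by r2, response magnitude and activity.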
HepG2 tox – counter-screen for TGF-b inhibitors: cytotoxicity in HepG2 cells; HepG2 CAGA-GFP viability, ATP luminescence, 18 h; Potency, µM (highest dose often 46.1 µM), actives largely listed as cytotoxic; 410,000 tested, 0.76% active; AID 588856
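CellTiter-Glo luminescence gave cytotoxicity after 18 hours at 37 degrees C. The cells were HepG2 CAGA-GFP in 1% FBS DMEM, stimulated with 500 pg/mL TGF-beta after compound addition. %Activity was normalised to no-cell wells (complete cell-killing) and DMSO (no toxicity), and curves were fitted and classified.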
DT40 TDP1 no CPT – qHTS for Inhibitors of human tyrosyl-DNA phosphodiesterase 1 (TDP1): qHTS in cells in absence of CPT; DT40 Tdp1-/- hTDP1 cells, no CPT, ATP luminescence, 48 h; AID 686978, 2013; 420,000 tested, 15% active; Potency, µM (titrated, usually from 46.2 µM), most hits filed as inhibitors; further: nearly all actives have a fitted effect of over 55% in size
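Compound effects on proliferation are scored in DT40 Tdp1-/-;hTDP1 cells in the absence of CPT. ATP levels (CellTiter-Glo luminescence) are recorded after a ≥48 hr, 37 °C incubation.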
Large screens that a line does not name were inactive. This is a sample that favours compounds with a hit; in the whole collection about 17% have one here. The call rests on the fitted dose curve; in most records, active means well fitted curve in the direction sought with a large enough effect; inconclusive means small, poorly fitted or top-dose-only effect, or another doubt; inactive means no such curve, though single readings can be large; an effect the other way counts as inactive or inconclusive.

Cc1ccc(C)c(CN2CCc3nnc(CNC(=O)c4cc(C)oc4C)n3CC2)c1	DT40 TDP1 CPT inconclusive (no result: TGFb inhibitor, HT1080 IDH1KD tx, HT1080-NT tox, HepG2 tox)
Cc1ccc(C(=O)N2CCc3ccccc32)cc1[N+](=O)[O-]	none
O=c1[nH]cnc2scc(-c3ccc(Br)cc3)c12	DT40 TDP1 no CPT inconclusive
COc1ccccc1N=Nc1[nH]c2ccc(C)cc2c1O	DT40 TDP1 no CPT inconclusive
OCC1(Cc2cccc(C(F)(F)F)c2)CCN(Cc2cc3ccccc3o2)CC1	TGFb inhibitor inconclusive, DT40 TDP1 CPT inconclusive, HT1080 IDH1KD tx 18µM, HT1080-NT tox 21µM, DT40 TDP1 no CPT 16µM
CCOc1cc2c(cc1OCC)C(c1ccccc1)N(c1ccc(C(=O)O)cc1)C(=O)C2 (stereo not drawn)	none
COc1ccc(-c2c(-c3cc(OC)c(OC)c(OC)c3)noc2C)cn1	TGFb inhibitor inconclusive, DT40 TDP1 CPT 0.58µM, HT1080 IDH1KD tx 1.5µM, HT1080-NT tox inconclusive, DT40 TDP1 no CPT 0.58µM
OC(c1ccc(F)cc1)(C1CCCCC1)C(CN1CCOCC1)c1ccccc1 (stereo not drawn)	TGFb inhibitor inconclusive, DT40 TDP1 CPT inconclusive
COC(=O)c1ccc(OCC(=O)c2cccc(OC)c2)cc1	none
C[C@@H](C(=O)NCc1ccc(S(C)(=O)=O)cc1)[C@H]1C[C@]1(C)[C@H](NC(=O)OCc1ccccc1)c1ccccc1	DT40 TDP1 CPT inconclusive, DT40 TDP1 no CPT inconclusive
O=C(c1cn(Cc2ccccc2)nc1-c1ccccc1)N1CCN(c2ccccn2)CC1	DT40 TDP1 CPT 5.8µM, HT1080 IDH1KD tx 16.4µM, HT1080-NT tox inconclusive, DT40 TDP1 no CPT 5.8µM
CCc1ccccc1NC(=O)C1CCCN(S(=O)(=O)c2ccc3[nH]c(=O)ccc3c2)C1 (stereo not drawn)	TGFb inhibitor inconclusive (no result: HT1080 IDH1KD tx, HT1080-NT tox)
Clc1ccc(CN=C(Nc2ccccc2)NC2CCCCC2)cc1	TGFb inhibitor inconclusive, DT40 TDP1 CPT 18.4µM, HT1080 IDH1KD tx 16.4µM, HT1080-NT tox 20.6µM, DT40 TDP1 no CPT 23.1µM
COc1ccc(-c2nc(C)c(CCNS(=O)(=O)c3cc(C)c(C)cc3C)s2)cc1	TGFb inhibitor 11µM (no result: DT40 TDP1 CPT, HT1080 IDH1KD tx, HT1080-NT tox, DT40 TDP1 no CPT)
CCCCN(C(=O)c1cc(S(=O)(=O)N2CCOCC2)ccc1N1CCOCC1)c1ccccc1	none
O=C(O)c1nn(CCOc2ccc(Cl)cc2Cl)c(=O)c2ccccc12	DT40 TDP1 no CPT inconclusive
C=C(C)COC(=O)C1CC2OC2CC1C(=O)OCC(=C)C (stereo not drawn)	none
CCn1c(-c2cccc(OC)c2)nc2cc(NC(C)=O)cc(C(=O)N3CCC[C@H]3C(=O)OC)c21	none (no result: TGFb inhibitor, HT1080 IDH1KD tx, HT1080-NT tox, HepG2 tox)
Cn1nnnc1Sc1ncnc2scc(-c3ccccc3Cl)c12	TGFb inhibitor inconclusive (no result: DT40 TDP1 CPT, HT1080 IDH1KD tx, HT1080-NT tox, DT40 TDP1 no CPT)
Cc1sc2ncnc(NCC(C)(C)N3CCOCC3)c2c1C	TGFb inhibitor inconclusive, DT40 TDP1 CPT 2.1µM, DT40 TDP1 no CPT 1.5µM
CCCNC(=O)CSc1nnc(-c2ccco2)n1C	DT40 TDP1 CPT 23.1µM, HT1080 IDH1KD tx inconclusive, DT40 TDP1 no CPT 13µM
COc1ccccc1N1CCN(c2ncnc3sc(C(=O)NCC4CCCO4)c(C)c23)CC1 (stereo not drawn)	DT40 TDP1 CPT inconclusive, DT40 TDP1 no CPT 13µM
O=C(Nc1cccc2ccccc12)N1CCN(Cc2ccccc2)CC1	none
COc1ccccc1N1CCN(CC(=O)Nc2nc(C)c(C(=O)N(C)C)s2)CC1	none
CC1=C(C(=O)Nc2ccccc2C(F)(F)F)C(c2ccc(C)s2)NC(=S)N1 (stereo not drawn)	DT40 TDP1 no CPT inconclusive
Cc1ccc(C2CC(=O)c3cnc(N4CCN(c5ccccc5)CC4)nc3C2)cc1 (stereo not drawn)	DT40 TDP1 CPT inconclusive, DT40 TDP1 no CPT 16µM
CC1(C(=O)NS(=O)(=O)C2CC2)CCCN(C(=O)c2cccs2)C1 (stereo not drawn)	DT40 TDP1 CPT 5.2µM, DT40 TDP1 no CPT 6.5µM
CCc1nc(C)ccc1OCC(=O)N1CCc2c([nH]c3ccccc23)C1c1ccccn1 (stereo not drawn)	TGFb inhibitor inconclusive, DT40 TDP1 CPT 21µM, DT40 TDP1 no CPT 23µM
Cc1nn(-c2ccc(N3CCCC3)nn2)c(C)c1CCC(=O)NCc1ccc(F)cc1	none (no result: HT1080 IDH1KD tx, HT1080-NT tox)
